From PubChem
MEKK3 PB1 HTS – modulators of MEKK3-MEK5 PB1 binding, primary screen, biochemical, wildtype MEKK3, multiplex bead flow cytometry, Alexa488-MEK5; Mitogen-activated protein kinase kinase kinase 3 (Homo sapiens), Q99759; bead-based flow cytometry, Alexa488-MEK5 binding to MEKK3; actives lie on both sides; 0 = blocked by unlabeled MEK5, 100 = vehicle; AID 1529, 2009; binding response (% of control), % at 10 µM; 290,000 tested, 1.4% active;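 active = binding response more than 3 SD above or below the average of its plate-row segment, actives on both sides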;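 also: Alexa488 bead fluorescence after subtracting the streptavidin-only scavenger bead signal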
MEKK2 mut-MEK5 – MEK5 binding signal on mutant MEKK2 PB1, primary screen, biochemical, multiplex bead flow cytometry, Alexa488-MEK5 | Alexa488-MEK5 binding to MEKK2 mutant | percent response, % at 10 µM | 290,000 tested, 0.35% active; in the data active = percent response above about 24%, passing the limit was not always enough
GRK2 aptamer HTS – compounds blocking aptamer binding on GRK2 – biochemical, human GRK2, bead flow cytometry, HTS, primary screen | 330,000 tested, 0.59% active | Beta-adrenergic receptor kinase 1 (Homo sapiens), P25098 | inhibition of aptamer binding, % at 10 µM | FAM-aptamer displacement from GRK2;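 active = inhibition of aptamer binding above 40%, roughly 3 SD of noise, on plates passing a quality check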;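 also: median bead fluorescence of bound FAM aptamer so fluorescent compounds give negative values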
Target sequence (P25098 whole entry, looked up): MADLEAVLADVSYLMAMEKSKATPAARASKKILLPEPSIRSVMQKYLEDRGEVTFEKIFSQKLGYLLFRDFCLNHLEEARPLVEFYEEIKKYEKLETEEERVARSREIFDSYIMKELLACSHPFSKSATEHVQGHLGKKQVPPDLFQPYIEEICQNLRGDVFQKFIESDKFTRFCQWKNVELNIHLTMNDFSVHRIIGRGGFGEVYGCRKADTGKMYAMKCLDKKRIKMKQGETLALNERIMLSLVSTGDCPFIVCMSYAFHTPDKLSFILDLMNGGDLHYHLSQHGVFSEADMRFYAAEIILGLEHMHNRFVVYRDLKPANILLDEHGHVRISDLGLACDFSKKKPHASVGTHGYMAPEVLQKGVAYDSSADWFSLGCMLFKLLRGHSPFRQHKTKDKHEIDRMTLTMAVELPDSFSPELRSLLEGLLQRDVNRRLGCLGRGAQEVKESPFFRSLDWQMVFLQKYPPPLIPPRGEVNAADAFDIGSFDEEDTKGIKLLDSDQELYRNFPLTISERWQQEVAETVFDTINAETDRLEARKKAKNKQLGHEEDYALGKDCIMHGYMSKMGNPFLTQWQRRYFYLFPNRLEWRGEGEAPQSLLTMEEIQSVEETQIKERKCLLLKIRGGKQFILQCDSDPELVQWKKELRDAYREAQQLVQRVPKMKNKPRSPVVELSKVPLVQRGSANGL
MEKK2wt PB1 HTS – modulators of MEK5 binding to wildtype MEKK2, primary screen, biochemical, multiplex bead flow cytometry, Alexa488-MEK5; Mitogen-activated protein kinase kinase kinase 2 (Homo sapiens), Q9Y2U5; Alexa488-MEK5 binding to MEKK2 WT; actives lie on both sides; binding response (% of control), % at 10 µM; 290,000 tested, 1.1% active; in the data active = binding response below about 67% or above about 130%
GRK2 CP1 – GRK2 aptamer-displacing inhibitors, retest, confirmation, biochemical, cherry pick 1, bead flow cytometry; AID 504451, 2011; bead-bound GRK2, FAM-aptamer displacement; shares compounds with GRK2 aptamer HTS; aptamer displacement, % at 10 µM; 2,000 tested, 4% active;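 active = aptamer displacement above 40%, near three times the noise of non-fluorescent compounds, on plates passing quality checks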;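 also: negative values mostly reflect intrinsic compound fluorescence rather than true enhancement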
Aptamer quench SP – aptamer fluorescence quenching in GRK2 counter-screen; shares compounds with GRK2 aptamer HTS; Carboxyfluorescein RNA aptamer on beads, flow cytometry quenching; active compounds read low; fluorescence response (% of DMSO), % at 10 µM; 2,000 tested, under 10 active; AID 504580;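 active = compounds that quench the bead-bound fluorescent RNA probe, cutting fluorescence to under half of the solvent control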;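 also: counterscreen run without GRK2 so only probe quenching by compound is measured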
GRK2 CP2 – GRK2 aptamer-displacing inhibitors, hit retest, confirmation, biochemical, cherry pick 2, bead flow cytometry; shares compounds with GRK2 aptamer HTS; bead-bound GRK2, FAM-aptamer displacement; inhibition of aptamer binding, % at 10 µM; 360 tested, under 10 active; AID 504782, 2011;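 active = inhibition of aptamer binding above 40%, about triple the noise seen with nonglowing compounds, on plates passing quality control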;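 also: negative values mostly come from compounds that fluoresce themselves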
FAM quench CP2 – quenches fluorescent RNA aptamer, GRK2 hit artifact | shares compounds with GRK2 aptamer HTS | carboxyfluorescein RNA aptamer beads, flow cytometry quenching; active compounds read low | fluorescence response vs DMSO, % at 10 µM | 360 tested, under 10 active | AID 588494;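 active = response vs DMSO under 50%, meaning signal dropped by over half, treated as fluorescence quencher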;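 also: labelled aptamer on streptavidin beads without GRK2 as a quench counter-screen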
Numbers stand for hits. Most compounds without a hit are left out; they make up all but 2.5% or so of the library.

What do the screens show for `CCOc1ccc(CCNC(=O)Nc2cccc(OC)c2)cc1OCC`?
MEKK3 PB1 HTS: inactive; MEKK2 mut-MEK5: inactive; GRK2 aptamer HTS: 41; MEKK2wt PB1 HTS: inactive; GRK2 CP2: inactive; FAM quench CP2: inactive

What do the screens show for `CC1=C(C(N)=O)C(c2cccnc2)n2nc(SCc3ccccc3Cl)nc2N1` (stereo not drawn)?
MEKK3 PB1 HTS: inactive; MEKK2 mut-MEK5: inactive; GRK2 aptamer HTS: inactive; MEKK2wt PB1 HTS: inactive

Results for Nc1cccn2c(-c3ccc(Cl)cc3)cnc12 ?
MEKK3 PB1 HTS: inactive; MEKK2 mut-MEK5: inactive; GRK2 aptamer HTS: inactive; MEKK2wt PB1 HTS: inactive; GRK2 CP1: inactive; Aptamer quench SP: inactive

What do the screens show for `O=c1cc(OCc2ccccc2)cc[nH]1`?
GRK2 aptamer HTS: 43; GRK2 CP2: inactive; FAM quench CP2: inactive

Results for C[C@H](NC(=O)c1ccccc1Cl)C(=O)OCCOc1ccc(Cl)cc1 ?
MEKK3 PB1 HTS: inactive; MEKK2 mut-MEK5: inactive; GRK2 aptamer HTS: inactive; MEKK2wt PB1 HTS: inactive

How did CO/N=C1\CCCc2c(C(=O)NN)sc(SC)c21 do in these assays?
MEKK3 PB1 HTS: inactive; MEKK2 mut-MEK5: inactive; GRK2 aptamer HTS: inactive; MEKK2wt PB1 HTS: inactive

What do the screens show for `Cc1ccc(N2CC(C(=O)Nc3cccc(C(=O)NC4CC4)c3)CC2=O)cc1` (stereo not drawn)?
GRK2 aptamer HTS: inactive; GRK2 CP1: inactive; Aptamer quench SP: inactive

Results for O=C(O)CC/C(=N/NC(=O)CNC(=O)c1ccc2c(c1)OCCO2)c1ccccc1 ?
MEKK3 PB1 HTS: inactive; MEKK2 mut-MEK5: inactive; GRK2 aptamer HTS: inactive; MEKK2wt PB1 HTS: inactive; GRK2 CP1: inactive; Aptamer quench SP: inactive

Results for COc1ccc(-c2csc(N(CCCN(C)C)C(=O)c3cc(OC)c(OC)c(OC)c3)n2)cc1 ?
MEKK3 PB1 HTS: inactive; MEKK2 mut-MEK5: inactive; GRK2 aptamer HTS: inactive; MEKK2wt PB1 HTS: inactive

How did CN(CC(=O)Nc1ccc2c(c1)OCO2)CC(=O)Nc1ccc(F)c(F)c1F do in these assays?
GRK2 aptamer HTS: inactive

Results for COc1cccc(NC(=O)CSc2nnc(-c3cc(C)n(-c4ccccc4)c3C)o2)c1 ?
MEKK3 PB1 HTS: inactive; MEKK2 mut-MEK5: inactive; GRK2 aptamer HTS: 98; MEKK2wt PB1 HTS: inactive; GRK2 CP1: inactive; Aptamer quench SP: inactive

Results for O=C(Cn1c(CO)nc2ccccc21)NCCc1ccccc1 ?
MEKK3 PB1 HTS: inactive; MEKK2 mut-MEK5: inactive; GRK2 aptamer HTS: inactive; MEKK2wt PB1 HTS: inactive

Results for CC1CCCC(C)N1C(=O)COC(=O)/C=C/c1ccc(Br)o1 (stereo not drawn) ?
GRK2 aptamer HTS: 43; GRK2 CP1: inactive; Aptamer quench SP: inactive

Results for CCOC(=O)c1ccccc1Oc1c(F)c(F)nc(NCCO)c1F ?
MEKK3 PB1 HTS: inactive; MEKK2 mut-MEK5: inactive; GRK2 aptamer HTS: inactive; MEKK2wt PB1 HTS: inactive

Results for CNC(=O)/C(C#N)=C/c1c(N(Cc2ccccc2)Cc2ccccc2)nc2c(C)cccn2c1=O ?
MEKK3 PB1 HTS: inactive; MEKK2 mut-MEK5: inactive; GRK2 aptamer HTS: inactive; MEKK2wt PB1 HTS: inactive

What do the screens show for `Cc1ccc(C(=O)NCCN2C3=NC[C@H](C)N3C[C@H]2Cc2ccc(O)cc2)cc1Br`?
MEKK3 PB1 HTS: inactive; MEKK2 mut-MEK5: inactive; MEKK2wt PB1 HTS: inactive

Results for O=C(O)c1ccc(-n2c(-c3cc(-c4ccco4)[nH]n3)n[nH]c2=S)cc1 ?
MEKK3 PB1 HTS: inactive; MEKK2 mut-MEK5: inactive; GRK2 aptamer HTS: 80; MEKK2wt PB1 HTS: inactive; GRK2 CP1: inactive; Aptamer quench SP: inactive

How did Cc1ccc(S(=O)(=O)Oc2ccc3ccc(O)cc3c2)cc1 do in these assays?
MEKK3 PB1 HTS: inactive; MEKK2 mut-MEK5: inactive; GRK2 aptamer HTS: inactive; MEKK2wt PB1 HTS: inactive

What do the screens show for `Cc1ccc(NC(=O)CSC2=C(C#N)C(c3ccco3)C3=C(CCCC3=O)N2)cc1` (stereo not drawn)?
GRK2 aptamer HTS: 57; GRK2 CP1: inactive; Aptamer quench SP: inactive

How did CCNc1nc(NCC)n2c(SCC(=O)Nc3ccccc3OC(F)F)nnc2n1 do in these assays?
GRK2 aptamer HTS: inactive; GRK2 CP2: inactive; FAM quench CP2: inactive

What do the screens show for `CCc1ccc(NC(=O)C2CC(=O)N=C(N)S2)cc1` (stereo not drawn)?
MEKK3 PB1 HTS: inactive; MEKK2 mut-MEK5: inactive; GRK2 aptamer HTS: inactive; MEKK2wt PB1 HTS: inactive

How did CCc1c(C(=O)OCc2ccccc2)[nH]c(C)c1C do in these assays?
MEKK3 PB1 HTS: inactive; MEKK2 mut-MEK5: inactive; GRK2 aptamer HTS: 93; MEKK2wt PB1 HTS: inactive; GRK2 CP1: inactive; Aptamer quench SP: inactive

Results for COc1ccccc1C(=O)NCCC(=O)OCC(=O)Nc1ccc(S(N)(=O)=O)cc1 ?
GRK2 aptamer HTS: inactive

How did Cc1cccn2c(=O)c3cc(C(=O)NCc4ccc(F)cc4)c(=N)n(CC4CCCO4)c3nc12 (stereo not drawn) do in these assays?
MEKK3 PB1 HTS: inactive; MEKK2 mut-MEK5: inactive; GRK2 aptamer HTS: inactive; MEKK2wt PB1 HTS: inactive

How did Cc1ccc(CNC(=O)C2CCCN(S(=O)(=O)c3ccc(-n4cnnn4)cc3)C2)cc1 (stereo not drawn) do in these assays?
MEKK3 PB1 HTS: inactive; MEKK2 mut-MEK5: inactive; GRK2 aptamer HTS: inactive; MEKK2wt PB1 HTS: inactive; GRK2 CP1: inactive; Aptamer quench SP: inactive

How did C=CCNc1nc2ccccc2nc1NS(=O)(=O)c1cccc(C)c1 do in these assays?
MEKK3 PB1 HTS: inactive; MEKK2 mut-MEK5: inactive; GRK2 aptamer HTS: inactive; MEKK2wt PB1 HTS: inactive

Results for O=C(NCCCN1CCCC1=O)c1nnc(Cc2c(F)cccc2Cl)o1 ?
MEKK3 PB1 HTS: inactive; MEKK2 mut-MEK5: inactive; GRK2 aptamer HTS: inactive; MEKK2wt PB1 HTS: inactive
